Records with an inconclusive call do not appear. Entries that show only a call come without a potency. Activity calls are given as the source filed them. Calls come from the whole dose curve; as a rule, active = well fitted inhibition curve with a large enough effect; inconclusive = small, poorly fitted or top-dose-only effect; inactive = flat fitted curve, though single readings scatter.
Experiment: P-glycoprotein substrates identified in KB-8-5-11 adenocarcinoma cell line, qHTS therapeutic library screen (AID 1346987); note: nearly all actives have a fitted effect of over 65% in size
Conditions: KB-8-5-11 (P-gp overexpressing) viability, CellTiter-Glo, 72 h; series mostly up to 44.5 µM
Summary of the method: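 Steps: plate 500 KB-8-5-11 cells/well in DMEM + 10% FCS (colchicine removed); pin compounds in dose-response; incubate 72 h, 37 degree C, 5% CO2; add CellTiter-Glo, 5 min; read luminescence.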
Potency is the fitted concentration of half-maximal effect.

Structure (SMILES)	Potency
CCCCC[C@H](O)C=C[C@H]1[C@H](O)CC(=O)[C@H]1CCCCCCC(=O)O	inactive
COC(=O)[C@H](c1ccccc1Cl)N1CCc2sccc2C1	inactive
CN(C)c1ccccc1CN1CCCN(Cc2ccccc2N(C)C)C1c1ccncc1	inactive
CC(C)(F)C[C@H](N[C@@H](c1ccc(-c2ccc(S(C)(=O)=O)cc2)cc1)C(F)(F)F)C(=O)NC1(C#N)CC1	inactive
OCCn1cc(-c2ccc3c(c2)CCC3=NO)c(-c2ccncc2)n1	inactive
CC1(C)OC2CC3C4CC(F)C5=CC(=O)C=CC5(C)C4C(O)CC3(C)[C@]2(C(=O)CO)O1 (stereo not given in full)	inactive
Cc1ccc(C(=O)N(CCCN)[C@@H](c2oc3cc(Cl)ccc3c(=O)c2Cc2ccccc2)C(C)C)cc1	83.3 nM (active)
FC(F)(F)c1ccc(C=Cc2nc(COc3ccc(CCCCn4ccnn4)cc3)co2)cc1	inactive
CNc1nc(Nc2ccc(C(=O)N3CCOCC3)cc2OC)ncc1Cl	inactive
C[C@H](CCC(=O)O)[C@H]1CC[C@H]2[C@H]3[C@@H](CC[C@]12C)[C@@]1(C)CC[C@@H](O)C[C@H]1C[C@@H]3O	inactive

Reference: PubChem BioAssay (NCATS)
